Most compounds without a hit are left out; they make up all but 17% or so of the library.
S2 tox = viability counter-screen for ATXN expression inhibitors; hit rate 0.49% among 400,000; Potency, µM (top dose mostly 56.7 µM), hits mostly cytotoxic; S2 cells (HEK-293 line with an ATXN2-luciferase reporter) viability, CellTiter-Fluor protease fluorescence, 24 h; further: nearly all actives have a fitted effect of over 40% in size
TGFb SMAD3 inh = blocks TGF-b signaling. HepG2 CAGA-GFP TGF-b/SMAD3 reporter, GFP fluorescence, 18 h; TGF-beta stimulated, 500 pg/mL final. Potency, µM (doses to about 46.1 µM), inactives show at the top dose activity, negative = inhibition, most hits filed as inhibitors. hit rate 1.2% among 410,000. AID 588855; further: on the % scale 0 is the no-effect control and ±100 the full control effect; nearly all actives have a fitted effect of over 65% in size
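GFP signal (ex488/em500-530) from TGF-beta-stimulated HEPG2 CAGA-GFP cells, 500 pg/mL final, 18 h at 37 degrees C in DMEM plus 1% FBS, normalized to unstimulated and DMSO-stimulated controls.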
TDP1 cell CPT = growth inhibition of DT40 Tdp1-/-;hTDP1 cells with camptothecin (screen for TDP1 inhibitors) | AID 686979 | Potency, µM (series often up to 46.2 µM), without a hit: at the top dose activity change, negative = growth inhibition, usual class: inhibitors | chicken DT40 Tdp1-/-;hTDP1 cells + 20 nM CPT, ATP luminescence, 48 h | hit rate 12% among 420,000; further: on the % scale 0 is the no-effect control and ±100 the full control effect; nearly all actives have a fitted effect of over 55% in size
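Cell growth measured by CellTiter-Glo luminescence after a minimum 48 h, 37 C compound exposure with 20 nM CPT in Tdp1-knockout DT40 cells stably expressing hTDP1, seeded 400/well; qHTS titration format.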
DT40 TDP1 no CPT = qHTS for Inhibitors of human tyrosyl-DNA phosphodiesterase 1 (TDP1): qHTS in cells in absence of CPT. hit rate 15% among 420,000. DT40 Tdp1-/- hTDP1 cells, no CPT, ATP luminescence, 48 h. Potency, µM (top dose mostly 46.2 µM), inactives show at the top dose activity change, negative = growth inhibition, usual class: inhibitors; further: on the % scale 0 is the no-effect control and ±100 the full control effect; nearly all actives have a fitted effect of over 55% in size
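Chicken DT40 Tdp1-/- cells stably complemented with human TDP1 were seeded at 400 cells/well with DMSO in place of 20 nM camptothecin. After compound pinning, cells grew at least 48 hr at 37 °C; viability read by CellTiter-Glo luminescence.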
HepG2 tox-1 = HepG2 cytotoxicity, counter-screen for TGF-b inhibitors; HepG2 CAGA-GFP viability, ATP luminescence, 18 h; Potency, µM (titrated, usually from 46.1 µM), for inactives: at the highest dose activity change, negative = cytotoxicity, usual class: cytotoxic; hit rate 0.76% among 410,000
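CellTiter-Glo luminescence gave cytotoxicity after 18 hours at 37 degrees C. The cells were HepG2 CAGA-GFP in 1% FBS DMEM, stimulated with 500 pg/mL TGF-beta after compound addition. %Activity was normalised to no-cell wells (complete cell-killing) and DMSO (no toxicity), and curves were fitted and classified.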
ATXN2 expr inh = reduces ATXN2 reporter expression in HEK-293 cells; Potency, µM (titrated, usually from 57 µM), inactives show at the highest dose activity change, negative = inhibition, usual class: inhibitors; hit rate 0.72% among 360,000; AID 1745845; HEK-293 ATXN2-luciferase reporter, luminescence, 24 h; further: on the % scale 0 is the no-effect control and ±100 the full control effect; nearly all actives have a fitted effect of over 55% in size
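qHTS (up to 57 uM final) was run with 24 h compound exposure of reporter cells at 37 °C. Each well was multiplexed: SteadyGlo luminescence measured ATXN2-luciferase expression after a fluorogenic Gly-Phe-AFC viability readout (25 uM final).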
TGFb confirm = confirmation of TGF-b signaling inhibitors in HepG2 reporter cells. shares compounds with TGFb SMAD3 inh. AID 720534. hit rate 63% among 1,600. HepG2 CAGA-GFP TGF-b reporter, GFP fluorescence, 18 h; cells stimulated with TGF-beta, 500 pg/mL. Potency, µM (top dose mostly 46.1 µM), for the others: at the highest dose activity, negative = inhibition, actives largely listed as inhibitors; further: on the % scale 0 is the no-effect control and ±100 the full control effect; nearly all actives have a fitted effect of over 65% in size
HepG2 tox-2 = HepG2 cytotoxicity, TGF-b inhibitor counterscreen | shares compounds with TGFb SMAD3 inh | HepG2 CAGA-GFP viability, ATP luminescence, 18 h; cells stimulated with TGF-beta, 500 pg/mL | Potency, µM (titrated, usually from 46.1 µM), without a hit: top-dose activity, negative = cytotoxicity, actives largely listed as inhibitors | hit rate 27% among 1,600 | AID 720535; further: on the % scale 0 is the no-effect control and ±100 the full control effect; nearly all actives have a fitted effect of over 70% in size
CCL64 TGFb inh = TGF-b inhibition, CCL64 orthogonal assay; hit rate 41% among 1,600; Potency, µM (doses to about 46.1 µM), without a hit: at the top dose activity, negative = inhibition, hits mostly inhibitors; CCL64 CAGA-GFP reporter, TGF-b stimulated, GFP fluorescence, 18 h; shares compounds with TGFb SMAD3 inh; further: nearly all actives have a fitted effect of over 65% in size
COP TGFb inh = blocks TGF-b signaling in HepG2 COP reporter; shares compounds with TGFb SMAD3 inh; HepG2 COP-GFP TGF-b reporter, GFP fluorescence, 18 h; cells stimulated by added recombinant TGF-beta; Potency, µM (titrated, usually from 46.1 µM), for inactives: top-dose activity, negative = inhibition, usual class: inhibitors; hit rate 3% among 1,600; AID 720537; further: nearly all actives have a fitted effect of over 70% in size
Numbers without * were called inactive; i = inactive; ? = inconclusive; / = no result shown; [ ] = another dose, or the depositor's remark. The call rests on the fitted dose curve; in most records, active means well fitted curve in the direction sought with a large enough effect; inconclusive means small, poorly fitted or top-dose-only effect, or another doubt; inactive means no such curve, though single readings can be large; an effect the other way counts as inactive or inconclusive. Potency means the concentration at half of the fitted maximal effect.

SMILES	S2 tox	TGFb SMAD3 inh	TDP1 cell CPT	DT40 TDP1 no CPT	HepG2 tox-1	ATXN2 expr inh	TGFb confirm	HepG2 tox-2	CCL64 TGFb inh	COP TGFb inh
COc1ccccc1NC(=S)N=Nc1c(O)[nH]c2ccc(Br)cc12	?	?	2.6µM*	1.5µM*	11%	/	?	?	3.3µM*	-3%
Cc1ccc(NC(=O)CSc2nsc(SCC(=O)Nc3ccc(C)cc3C)c2C#N)c(C)c1	i	1%	?	?	-3%	-18%[11.3 µM]	/	/	/	/
CCCc1cc2c(cc1NC(=O)c1ccco1)OCO2	i	?	3%	4%	6%	-8%	-27%	2%	0%	-2%
COCC(=O)Nc1sc2c(c1C(=O)OC)CCCC2	i	9%	4%	-24%	-1%	11%	/	/	/	/
CC(C)C(=O)N(c1ccc2oc(=O)sc2c1)S(=O)(=O)c1ccccc1	i	-9%	?	?	-14%	-16%	/	/	/	/
O=C(/C=C/c1cccc([N+](=O)[O-])c1)Nc1cc(C(=O)O)cc(C(=O)O)c1	i	2%	?	?	0%	-21%	/	/	/	/
CCOc1ccc(C2c3c(-c4cc(C)ccc4O)n[nH]c3C(=O)N2Cc2cccnc2)cc1OCC (centres undefined)	i	-17%	1%	-19%	-18%	8%	/	/	/	/
CCN(CC)CCn1c(NCc2cccc(OC)c2)nc2ccccc21	i	-2%	?	?	-14%	-22%	/	/	/	/
CCCc1nn(C)c(C(=O)Nc2cccc3ccccc23)c1Cl	i	-19%	?	?	-1%	38%	/	/	/	/
CCOC1=CC2=C(C(=O)C(Cl)=CC2=O)[C@@H]2CN(S(=O)(=O)c3ccc(C)cc3)[C@@H](c3ccccc3)[C@H]12	?	11µM*	1.2µM*	1.8µM*	-28%	?	4.1µM*	?	5.2µM*	17%
COc1cccc(C(=O)OCCN2CCOCC2)c1	i	1%	-13%	-7%	1%	/	/	/	/	/
C/C(=N/NC(=O)c1ccc(C(C)(C)C)cc1)c1ccccn1	i	?	0.46µM*	0.23µM*	4%	?	2.6µM*	?	9.2µM*	2%
CC[C@]12c3[nH]c4cc(-c5ccco5)ccc4c3CCN1C(=O)[C@@H](CC(=O)NCc1cccc(C(F)(F)F)c1)C[C@@H]2C(=O)N1CCN(C(=O)c2ccco2)CC1	?	11µM*	8.2µM*	8.2µM*	-5%	?	4.1µM*	-27%	?	18%
COc1ccc2[nH]c3c(c2c1)CCN1C(=O)C(CC(=O)NCCC2=CCCCC2)C[C@H](C(=O)N2CCCCC2)[C@@]31C (some centres undefined)	i	7.9µM*	23µM*	18µM*	-36%	-1%	?	-8%	-13%	27%
CC(C)(O)C#Cc1ccc(CN2CCc3nnc(CCNC(=O)c4ccco4)n3CC2)cc1	i	/	2%[9.04 µM]	-11%	/	/	/	/	/	/
COc1cccc(/C=N/Nc2ncnc(Cl)c2N)c1O	11µM*	7.1µM*	0.82µM*	0.52µM*	-27%	?	?	12µM*	5.2µM*	57%
C/C(=N\NC(=O)C1COc2ccccc2O1)c1ccccn1 (centres undefined)	?	?	5.8µM*	2.9µM*	-17%	3.5µM*	21µM*	-27%	?	5%
COc1ccc(S(=O)(=O)N2CCOC23CCN(S(=O)(=O)c2ccccc2)CC3)cc1	i	20%	?	?	-15%	-2%	/	/	/	/
CCN(CC)C(=O)[C@H]1C[C@H](CC(=O)NCc2cccc(C(F)(F)F)c2)C(=O)N2CCc3c([nH]c4cc(-c5ccco5)ccc34)[C@]12C	?	10µM*	?	?	-38%	?	9.2µM*	16µM*	12µM*	35%
Cc1cc(NS(=O)(=O)c2ccc(NC(=O)CSc3nc4ncc(Cl)cc4[nH]3)cc2)nc(C)n1	i	-8%	-1%	-2%	7%	/	/	/	/	/
O=C(c1ccccc1)N1CCC(CC2CC(c3cccc(Br)c3)=NO2)(C(=O)NCC2CCCCC2)CC1 (centres undefined)	i	-1%	?	?	-13%	-22%	/	/	/	/
CCOC(=O)c1c(CN2CCOCC2)n(-c2ccccc2)c2cc(Br)c(O)cc12	/	-6%	-16%	18%	-17%	/	/	/	/	/
CC1CN(C(=O)N2CCC(C(=O)NCc3ccco3)CC2)c2ccccc2O1 (centres undefined)	/	-8%	5%	-19%	-5%	/	/	/	/	/
CCC1=Nc2cc(C(=O)NCc3ccco3)ccc2Sc2ccc(C)cc21	i	?	1.5µM*	1.3µM*	-25%	-5%	2.3µM*	-18%	1.5µM*	11%
CC[C@]12c3[nH]c4cc(-c5ccco5)ccc4c3CCN1C(=O)[C@@H](CC(=O)NC/C=C(\C)CCC=C(C)C)C[C@@H]2C(=O)N1CCN(C(=O)c2ccco2)CC1	i	10µM*	?	21µM*	-20%	?	10µM*	-13%	13µM*	2%

High-throughput results: PubChem, National Center for Advancing Translational Sciences (NCATS)
